hgDAF12 agonist – H. glycines DAF-12 receptor agonists, primary screen, cell-based, luminescence, HEK293, GAL4 fusion, UAS-luciferase; Nuclear hormone receptor DAF-12 (Heterodera glycines), GAL4 fusion; HEK293 GAL4-hgDAF12 UAS-luciferase reporter, agonist luminescence; normalized to butyrate control; activation, % at 6.8 µM; 1.8% of 370,000 active;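 active means activation above a cutoff set at the mean of all screened compounds plus 3 SD, cut at about 10% in these data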;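 further: 0% = DMSO wells and 100% = sodium butyrate wells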
SMARCA2 activ – SMARCA2 (BRM) function activators, primary screen, cell-based, luminescence, high throughput; 1% of 370,000 active; activation, % at 9.1 µM; MG213 cells, MMTV-luciferase reporter, dexamethasone, overnight; AID 652017, 2013; in the data active means activation above about 7.8%;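 further: 0% = vehicle wells and 100% = reference activator wells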
DAX1 inh-1 – DAX1 (NR0B1) inhibitors, primary screen, cell-based, HEK293, Gal4-DAX1, luciferase luminescence. HEK293 Gal4-DAX1 luciferase reporter. inhibition, % at 6.75 µM. 0.99% of 340,000 active. AID 504766, 2011;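 active means inhibition above the mean over all tested compounds plus 3 SD, cut at about 4.2% in these data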;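 further: 0% = DAX1-transfected cells with DMSO and 100% = empty-vector control cells with DMSO; inhibition shows as a rise in luminescence from relieved DAX1 repression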
Target sequence (P51843 207-470 limits assumed): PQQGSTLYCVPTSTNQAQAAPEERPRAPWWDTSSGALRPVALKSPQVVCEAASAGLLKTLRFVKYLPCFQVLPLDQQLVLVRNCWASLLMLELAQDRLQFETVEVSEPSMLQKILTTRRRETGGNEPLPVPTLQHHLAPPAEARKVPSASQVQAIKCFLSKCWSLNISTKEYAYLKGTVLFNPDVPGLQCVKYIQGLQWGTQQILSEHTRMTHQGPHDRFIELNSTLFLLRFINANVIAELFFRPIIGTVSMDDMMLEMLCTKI
hcDAF12 agonist – H. contortus DAF-12 nuclear receptor activators, primary screen, cell-based, luminescence, HEK293, lit1-tk-luc reporter | 1.4% of 370,000 active | HEK293 hcDAF-12 lit1-tk-luc reporter; 0% DMSO, 100% Δ7-dafachronic acid | activation, % at 6.8 µM;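 active means activation above the mean of all tested compounds plus 3 SD, cut at about 5.5% in these data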;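 further: 100% = response to 3 µM Δ7-dafachronic acid high control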
DAX1 inh-2 – DAX1 (NR0B1) inhibitors on StAR promoter, primary screen, cell-based, luminescence, SF-1 (NR5A1), full-length DAX-1 | inhibition, % at 6.8 µM | 1.1% of 370,000 active | HEK293T StAR-luciferase reporter, SF-1/DAX-1 repression relief;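 active means inhibition above the mean over all tested compounds plus 3 SD, cut at about 3.6% in these data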;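 further: 0% = DAX-1 cells with DMSO and 100% = cells lacking DAX-1 with DMSO; higher inhibition means more luminescence from relief of DAX-1 repression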
ssDAF-12 act – S. stercoralis DAF-12 nuclear receptor activators, primary screen, cell-based, luminescence, HEK293, GRIP1 co-expression, lit1-tk-luc; Nuclear hormone receptor DAF-12 (Strongyloides stercoralis); HEK293 ssDAF-12/GRIP1 lit1-tk-luc reporter; % of 3 µM dafachronic acid response; activation, % at 6.8 µM; 1% of 370,000 active; AID 652126, 2013;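 active means activation above the mean over all tested compounds plus 3 SD, cut at about 0.9% in these data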;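 further: 0% = DMSO-only wells and 100% = 3 µM delta7-dafachronic acid wells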
SMARCA2 conf – SMARCA2 (BRM) function activators, confirmation, cell-based, luminescence, triplicate; AID 652260, 2013; shares compounds with SMARCA2 activ; activation, % at 9.1 µM; MG213 cells, MMTV-luciferase with dexamethasone, overnight; MG213 cells expressing E1A, Rb sequestered; DMSO wells 0%, reference activator 100%; 30% of 3,500 active;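 active means activation above its plate's cutoff, the mean activation of tested wells plus 3 SD, cut at about 7.9% in these data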
GAL4-VP16 Luc – GAL4-VP16 luciferase reporter activation, counter-screen for SMARCA2 (BRM) activator project, cell-based, pG5luc, luminescence, high throughput; 41% of 3,500 active; AID 686939, 2013; shares compounds with SMARCA2 activ; activation, % at 9.1 µM; HEK293 GAL4-VP16 pG5luc reporter; scaled: DMSO wells 0%, SAHA wells 100%;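 active means activation above the solvent-only control well mean plus 3 SD, averaged across control plates, cut at about 5.2% in these data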
An asterisk follows results filed as active; · = no result shown. A selection: hits, their analogues and other compounds. The true share with any hit is near 4.8%.

SMILES | hgDAF12 agonist | SMARCA2 activ | DAX1 inh-1 | hcDAF12 agonist | DAX1 inh-2 | ssDAF-12 act | SMARCA2 conf | GAL4-VP16 Luc
O=C(C1CCN(Cc2ccc(OCc3ccccc3)cc2)CC1)N1CCCC1 | 2 | 0 | -1 | 0 | -1 | -1 | · | ·
S=c1[nH]ccn1Cc1ccccc1 | 0 | 8.9* | 0 | 0 | 0 | -1 | -1 | 1
Cc1sc(NC(=O)c2ccccc2F)c(CN2CCCCC2C)c1C (stereo unspecified) | 10 | 9.5* | 3 | 3 | 3 | -1 | 8.6* | 11*
CCOC(=O)c1sc(N)c(C(=O)OCC)c1C | 6 | 22* | · | -1 | 1 | -1 | 7 | 7.5*
Cc1cccn2cc(-c3ccc(S(=O)(=O)N4CCCCC4)cc3)nc12 | 4 | -2 | -1 | -1 | -1 | -1 | · | ·
Cc1ccc(CSc2nn3c(=O)c(C)nnc3s2)cc1 | 1 | 8.6* | 2 | 1 | 0 | -1 | 2 | 1
O=C(CSc1nnnn1-c1ccccc1)Nc1ccccc1 | 2 | -1 | 0 | -1 | 0 | -2 | · | ·
CCCCN(C)CCn1c(=S)[nH]c2ccc(N3CCOCC3)cc2c1=O | -2 | 9.7* | 1 | -2 | 0 | -1 | -1 | 2
O=C1CCC(/C=C/c2ccccc2)=NN1 | 3 | -1 | 0 | 0 | 1 | -1 | · | ·
COc1ccc(CNC(=O)C(C)Sc2nc3ccccc3c(=O)n2CCCN2CCOCC2)cc1 (stereo unspecified) | 0 | 11* | -1 | -1 | 0 | -1 | -2 | -1
Cn1cccc1C(=O)OCc1ccc(C(C)(C)C)cc1 | 3 | 11* | 0 | 0 | 1 | -1 | 7 | 6.4*
CCCOC(=O)NC(CC)COC(=O)Nc1cc(C)ccc1C (stereo unspecified) | 0 | 0 | 1 | -2 | 0 | -1 | · | ·
CCC(=O)N/C(N)=N/c1nc(C)c2cc(OC)ccc2n1 | 9 | 18* | 2 | 4 | 3 | 0 | 35* | 13*
S=C1SCN(Cc2cccnc2)CN1Cc1cccnc1 | 0 | 12* | -1 | -1 | 0 | -2 | -8 | 0
CCC(O)(CC)C(=O)NN(C(=O)CCl)c1ccccc1 | -1 | 8.7* | -1 | -3 | -1 | -2 | 2 | 0
COc1c(N2CCN(C(=S)NC3CC4CCC3C4)C(C)C2)c(F)cc2c(=O)c(C(=O)O)cn(C3CC3)c12 (stereo unspecified) | 2 | -2 | -2 | 0 | 0 | -1 | · | ·
O=C(CCOc1ccccc1)Nc1ccc(Br)cc1 | 6 | 11* | 2 | 3 | 1 | -1 | 8 | 5.3*
CCc1ccc(C(=O)CN2C(=O)NC(C)(c3ccc(C)cc3)C2=O)cc1 (stereo unspecified) | 2 | 9.1* | 2 | -2 | 0 | 0 | 6 | 0
Cc1ccc(NCc2ccccc2O)cc1 | 4 | 1 | 1 | 0 | 0 | 0 | · | ·
c1ccn2c(Cc3nnc4ccccn34)nnc2c1 | -1 | 1 | 0 | 0 | 0 | -1 | · | ·
COc1ccccc1NC(=O)c1cccnc1 | 3 | 8.7* | -1 | 0 | 0 | -1 | -1 | -1
OC1CCCN(Cc2ccc3ccc4cccc5ccc2c3c45)C1 (stereo unspecified) | 4 | 11* | 2 | 0 | 2 | 0 | 25* | 1
Cc1ccc([N+](=O)[O-])c(OCCN2CCNCC2)c1 | 0 | 2 | 1 | 1 | 0 | -1 | · | ·
Cc1ccc(N(NC(=O)C(O)(c2ccccc2)c2ccccc2)C(=O)CCl)cc1 | 3 | -9 | -1 | -2 | -1 | -2 | · | ·
O=C(OCC(=O)N(CCc1ccccc1)Cc1ccccc1)c1cccc(S(=O)(=O)N2CCOCC2)c1 | -3 | -3 | 0 | 0 | -1 | 1 | · | ·
SMILES | hgDAF12 agonist | SMARCA2 activ | DAX1 inh-1 | hcDAF12 agonist | DAX1 inh-2 | ssDAF-12 act | SMARCA2 conf | GAL4-VP16 Luc
COC(=O)c1ccc(CNC(=O)COC(=O)/C=C/c2ccc(O)c(OC)c2)cc1 | 1 | -2 | -3 | -1 | -1 | -1 | · | ·
COc1ccc(C(=O)c2sc(Nc3ccccc3F)nc2N)cc1 | 7 | 16* | 3 | 0 | 1 | -1 | 11* | 12*
Cc1cc(C)c(C)c(C(=O)CSc2nnc(-c3ccc4[nH]c(C)c(C)c4c3)o2)c1C | 4 | 0 | 0 | -1 | 0 | -1 | · | ·
O=[N+]([O-])c1ccccc1/C=N/Nc1nccnc1Cl | 6 | 4 | 1 | 1 | 1 | 0 | · | ·
Cc1cccc(C)c1Nc1nc2ccccc2o1 | -2 | -1 | -1 | -1 | 0 | 0 | · | ·
O=C(Cc1ccccc1[N+](=O)[O-])c1ccc2c(c1)OCO2 | 3 | 11* | 0 | 1 | 1 | -1 | 4 | 3
C/C(=N\NC(=O)c1nnn(-c2nonc2N)c1C)c1ccc(OCc2ccccc2)cc1 | 2 | 14* | 1 | 2 | 2 | 0 | 4 | 6.1*
Nc1nc(Nc2ccccc2F)nc(NCc2ccco2)c1[N+](=O)[O-] | 3 | 13* | 0 | 1 | 0 | 0 | 7 | 2
Cc1ccsc1/C=N/Nc1nc(Cl)c(Cl)cc1Cl | 7 | -1 | 2 | 5 | 0 | 0 | · | ·
Cc1ccc(NC(=O)CSc2cccc[n+]2[O-])c([N+](=O)[O-])c1 | -3 | 8.4* | 1 | 1 | 0 | -2 | 0 | 1
CCc1ccc(/C=C2\Oc3ccc(C(=O)OC)cc3C2=O)cc1 | 2 | 10* | 2 | 0 | 0 | -1 | 3 | 6.5*
COc1ccc(-c2cc(=O)n(-c3nc4ccccc4[nH]3)[nH]2)cc1 | 4 | 8.4* | 0 | 0 | 1 | 0 | 18* | 3
O=C(NC(=S)Nc1ncccn1)c1ccc(F)cc1 | 5 | 4 | 3 | 3 | 1 | 0 | · | ·
